Reference: the supplement of paper PMC9694430
Counter-ions that a name gives are not always drawn.

What was measured:
Assay in all cases: thermal shift delta Tm vs DMSO control; higher = stronger stabilization (binding)
Conditions in all cases: 12.5 µM; protein concentration 2 µM
LOC_OS01G57100-cb003 = test system: LOC_OS01G57100-cb003
Method in brief: (§1)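 The melting temperature shift given here is a triplicate mean, measured against protein that received only DMSO. Melting temperatures came from Boltzmann fits of differential scanning fluorimetry data on E. coli-expressed, purified rice kinase domain constructs. Each 19.5 μl well contained 2 μM kinase, 100 mM potassium phosphate pH 7.5, 150 mM NaCl, 10% glycerol, 5 × SYPRO Orange and compound in DMSO. Plates were scanned from 25°C to 95°C at 0.05°C/s.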

LOC_OS01G60330-cb001 = test system: LOC_OS01G60330-cb001
Method in brief: as §1

LOC_OS01G60700-cb002 = test system: LOC_OS01G60700-cb002
Method in brief: as §1

LOC_OS01G63280-cb003 = test system: LOC_OS01G63280-cb003
Method in brief: as §1

LOC_OS01G67340-cb003 = test system: LOC_OS01G67340-cb003
Method in brief: as §1

LOC_OS01G70970-cb002 = test system: LOC_OS01G70970-cb002
Method in brief: as §1

LOC_OS02G07810-cb001 = test system: LOC_OS02G07810-cb001
Method in brief: as §1

LOC_OS02G08530-cb003 = test system: LOC_OS02G08530-cb003
Method in brief: as §1

LOC_OS02G14120-cb001 = test system: LOC_OS02G14120-cb001
Method in brief: as §1

LOC_OS02G17970-cb001 = test system: LOC_OS02G17970-cb001
Method in brief: as §1

LOC_OS02G45750-cb003 = test system: LOC_OS02G45750-cb003
Method in brief: as §1

LOC_OS02G54510-cb004 = test system: LOC_OS02G54510-cb004
Method in brief: as §1

LOC_OS03G04050-cb001 = test system: LOC_OS03G04050-cb001
Method in brief: as §1

LOC_OS03G12390-cb001 = test system: LOC_OS03G12390-cb001
Method in brief: as §1

LOC_OS03G27990-cb004 = test system: LOC_OS03G27990-cb004
Method in brief: as §1

LOC_OS03G50450-cb001 = test system: LOC_OS03G50450-cb001
Method in brief: as §1

LOC_OS03G50810-cb003 = test system: LOC_OS03G50810-cb003
Method in brief: as §1

LOC_OS04G35114-cb001 = test system: LOC_OS04G35114-cb001
Method in brief: as §1

LOC_OS04G38480-cb003 = test system: T1, LOC_OS04G38480-cb003
T1 sequence (whole entry): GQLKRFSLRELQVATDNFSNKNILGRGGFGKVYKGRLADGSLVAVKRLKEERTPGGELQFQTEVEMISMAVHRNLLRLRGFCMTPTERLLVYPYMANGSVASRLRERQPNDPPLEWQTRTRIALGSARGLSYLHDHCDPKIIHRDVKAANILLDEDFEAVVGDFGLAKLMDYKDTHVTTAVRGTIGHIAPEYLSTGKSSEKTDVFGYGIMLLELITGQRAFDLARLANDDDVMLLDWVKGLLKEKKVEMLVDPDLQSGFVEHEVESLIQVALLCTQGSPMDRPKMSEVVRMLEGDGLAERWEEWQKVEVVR
Method in brief: as §1

LOC_OS04G41100-cb001 = test system: T2, LOC_OS04G41100-cb001
T2 sequence (whole entry): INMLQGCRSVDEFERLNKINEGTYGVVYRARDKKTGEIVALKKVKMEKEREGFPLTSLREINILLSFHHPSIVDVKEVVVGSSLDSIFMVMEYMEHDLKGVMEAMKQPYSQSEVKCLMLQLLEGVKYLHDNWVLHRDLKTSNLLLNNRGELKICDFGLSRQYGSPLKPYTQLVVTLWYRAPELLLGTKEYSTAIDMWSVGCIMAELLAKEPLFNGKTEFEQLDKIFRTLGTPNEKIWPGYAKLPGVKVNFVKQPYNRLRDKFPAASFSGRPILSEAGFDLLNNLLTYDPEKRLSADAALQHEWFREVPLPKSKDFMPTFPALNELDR
Method in brief: as §1

SMILES | thermal shift delta Tm (LOC_OS01G57100-cb003) | thermal shift delta Tm (LOC_OS01G60330-cb001) | thermal shift delta Tm (LOC_OS01G60700-cb002) | thermal shift delta Tm (LOC_OS01G63280-cb003) | thermal shift delta Tm (LOC_OS01G67340-cb003) | thermal shift delta Tm (LOC_OS01G70970-cb002) | thermal shift delta Tm (LOC_OS02G07810-cb001) | thermal shift delta Tm (LOC_OS02G08530-cb003) | thermal shift delta Tm (LOC_OS02G14120-cb001) | thermal shift delta Tm (LOC_OS02G17970-cb001) | thermal shift delta Tm (LOC_OS02G45750-cb003) | thermal shift delta Tm (LOC_OS02G54510-cb004) | thermal shift delta Tm (LOC_OS03G04050-cb001) | thermal shift delta Tm (LOC_OS03G12390-cb001) | thermal shift delta Tm (LOC_OS03G27990-cb004) | thermal shift delta Tm (LOC_OS03G50450-cb001) | thermal shift delta Tm (LOC_OS03G50810-cb003) | thermal shift delta Tm (LOC_OS04G35114-cb001) | thermal shift delta Tm (LOC_OS04G38480-cb003) | thermal shift delta Tm (LOC_OS04G41100-cb001)
Cc1nc2ccc(-n3ncc(C(=O)c4cc5ccccc5[nH]4)c3N)cc2[nH]1 | -0.72 °C | 2.34 °C | -0.42 °C | 1.52 °C | 2.11 °C | 0.1 °C | 0.91 °C | 1.17 °C | 0.03 °C | 1.37 °C | 2.94 °C | 4.14 °C | 0.05 °C | 1.25 °C | 0.29 °C | -0.16 °C | 0.75 °C | 3.8 °C | 0.93 °C | -0.16 °C
CCCCCCCCCCCCc1ccc(S(=O)(=O)Nc2nncs2)cc1 | 2.08 °C | 0.81 °C | 0.86 °C | 0.54 °C | -1.07 °C | 0.27 °C | 1.33 °C | 0.91 °C | -0.22 °C | 0.86 °C | -1.65 °C | -0.17 °C | 0.7 °C | -0.22 °C | 0.29 °C | -0.07 °C | -0.06 °C | 0.41 °C | 0.58 °C | 0.45 °C
Cc1cc(Nc2cc(N3CCN(C)CC3)nc(Sc3ccc(NC(=O)C4CC4)cc3)n2)n[nH]1 [Tozasertib (VX-680, MK-0457)] | 1.29 °C | 3.67 °C | 1.21 °C | 0.58 °C | 1.87 °C | 2.62 °C | 0.91 °C | 2.4 °C | 7.67 °C | 0.93 °C | 6.99 °C | 1.33 °C | 0.64 °C | 1.35 °C | 0.54 °C | 3.08 °C | 4.7 °C | 8.53 °C | 2.62 °C | 2.03 °C
Cc1ccc(NC(=O)c2ccc(CN3CC[C@H](N(C)C)C3)c(C(F)(F)F)c2)cc1Nc1nccc(-c2cncnc2)n1 [Bafetinib (INNO-406)] | 1.86 °C | 0.46 °C | 1.32 °C | 0.68 °C | 0.51 °C | 0.51 °C | 0.39 °C | 1.13 °C | 0.81 °C | 0.5 °C | 0.37 °C | 3.32 °C | 0.29 °C | 0.16 °C | 0.43 °C | 0.25 °C | 0.34 °C | 0.18 °C | 0.66 °C | 0.35 °C
Cn1c2ccccc2c2c3c(c4c5ccccc5n(CCC#N)c4c21)CNC3=O | 2.09 °C | 2.57 °C | -1.36 °C | 1.14 °C | 4.81 °C | 3.29 °C | 2.07 °C | 5.99 °C | 9.45 °C | 3.31 °C | 5.83 °C | 0.92 °C | 0.61 °C | 2.98 °C | 1.85 °C | 1.84 °C | 6.02 °C | 11.6 °C | 2.74 °C | 0.46 °C
CSc1cccc(Nc2ncc3cc(-c4c(Cl)cccc4Cl)c(=O)n(C)c3n2)c1 | 1.54 °C | 0.88 °C | 0.94 °C | 0.6 °C | 0.72 °C | 0.3 °C | 0.11 °C | 0.12 °C | 0.99 °C | -0.06 °C | 1.81 °C | 1.36 °C | 0.46 °C | 0.1 °C | 0.26 °C | 0.49 °C | 0.58 °C | 2.51 °C | 1.67 °C | 0.59 °C
CC(C)CCN1c2nc(Nc3cc(F)c(O)c(F)c3)ncc2N(C)C(=O)C1C (stereo not given) | 1.71 °C | 6.27 °C | 2.07 °C | 7.85 °C | 8.73 °C | 4.67 °C | 1.13 °C | 2.78 °C | 3.11 °C | 1.38 °C | 3.25 °C | 1.91 °C | 0.57 °C | 7.92 °C | 3.82 °C | 2.58 °C | 3.02 °C | 3.84 °C | 4.5 °C | 1.29 °C
CN(C)Cc1cccc(N=C(c2ccccc2)c2c(O)[nH]c3cc(C(=O)N(C)C)ccc23)c1 | 0.86 °C | 0.56 °C | 0.46 °C | 0.74 °C | 0.8 °C | 0.24 °C | 1.05 °C | 0.71 °C | 1.17 °C | 1.25 °C | 4.33 °C | 0.4 °C | 0.44 °C | 0.66 °C | 1.19 °C | 0.55 °C | 2.45 °C | 5.85 °C | 0.55 °C | 0.45 °C
COc1ccc2c(Oc3ccc(NC(=O)c4c(C)n(CC(C)(C)O)n(-c5ccccc5)c4=O)nc3)ccnc2c1 | 1.79 °C | 0.76 °C | 0.86 °C | 1.14 °C | 0.79 °C | 0.65 °C | 1.3 °C | 0.98 °C | 5.4 °C | 0.76 °C | 1.4 °C | 0.7 °C | 0.2 °C | 0.21 °C | 0.18 °C | 0.38 °C | 0.39 °C | 0.36 °C | 1.95 °C | 0.3 °C
O=C1NC(=O)/C(=C/c2cccc(C(F)(F)F)c2)S1 | 0.63 °C | 0.3 °C | 0.3 °C | 0.28 °C | 0.15 °C | 0.3 °C | 0.46 °C | 0.44 °C | -0.36 °C | 0.43 °C | 0.26 °C | 0.26 °C | 0.76 °C | 0.17 °C | 0.26 °C | 0.29 °C | 0.08 °C | 0.62 °C | -0.19 °C | 0.43 °C
Cn1cnc2c(F)c(Nc3ccc(Br)cc3Cl)c(C(=O)NOCCO)cc21 [Selumetinib (AZD6244)] | 0.72 °C | 0.77 °C | 1.13 °C | -0.08 °C | -0.85 °C | 0.48 °C | 0.62 °C | 0.39 °C | 0.1 °C | 0.19 °C | 0.34 °C | 0.31 °C | 0.26 °C | 0.11 °C | -0.04 °C | -0.25 °C | 0.02 °C | 0.24 °C | 0.38 °C | 0.75 °C
COc1cc2c3cc1Oc1c(OC)c(OC)cc4c1[C@@H](Cc1ccc(O)c(c1)Oc1ccc(cc1)C[C@@H]3N(C)CC2)N(C)CC4 [Berbamine (dihydrochloride)] | 1.3 °C | -0.73 °C | 1.22 °C | -0.06 °C | 0.28 °C | 0.03 °C | -0.23 °C | 1.1 °C | 0.03 °C | -0.21 °C | 0 °C | -0.14 °C | 0.28 °C | -0.42 °C | -0.08 °C | 0.16 °C | -0.29 °C | 0.22 °C | 0.37 °C | 0.23 °C
